From PubChem BioAssay
Shown are actives, neighbours in structure and some others; about 3.5% of the full set was active somewhere.
Tau FP inhib = tau fibrillization inhibition (FP); P10636; K18 P301L tau heparin fibrillization, Alexa594 FP, 6 h; Potency, µM (series often up to 57.7 µM), for the others: at the highest dose activity, negative = inhibition, hits mostly inhibitors; actives 0.39% (n = 280,000); also: nearly all actives have a fitted effect of over 55% in size
Target sequence (P10636 561-689 P618L limits assumed): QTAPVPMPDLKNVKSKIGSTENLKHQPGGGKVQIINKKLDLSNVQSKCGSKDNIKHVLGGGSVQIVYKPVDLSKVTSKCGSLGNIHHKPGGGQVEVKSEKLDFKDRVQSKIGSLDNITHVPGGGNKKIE
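Read-out: fluorescence polarization of Alexa 594-labeled tau (0.24 uM), 555 nm excitation, 632 nm emission. Mixtures held 15 uM unlabeled K18 P301L, compound and 20 uM heparin, pH 7 acetate buffer, incubated 6 hr at 37 C.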
KDM4E inh = inhibitors of human JMJD2E histone demethylase; B2RXH2; Potency, µM (series often up to 57.1 µM), for inactives: at the top dose activity change, negative = inhibition, hits mostly inhibitors; JMJD2E catalytic domain, FDH-coupled NADH fluorescence (FDH is formaldehyde dehydrogenase); actives 1.6% (n = 230,000); active = well fitted inhibition curve with a large enough effect, not every such curve was filed as active; inconclusive = small, poorly fitted or top-dose-only effect, or another doubt; inactive = no such curve, though single readings can be large or run the other way;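 also: 0% = wells with enzyme and -100% = buffer wells without enzyme; nearly all actives have a fitted effect of over 50% in size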
TR SRC2 fluor cs = counter-screen for TRb-SRC2 inhibitors: fluorescence interference | TRb/SRC2 Texas Red total fluorescence interference | actives 0.29% (n = 280,000) | AID 1479 | Potency, µM (titrated, usually from 106 µM), for inactives: at the top dose fluorescence change, negative = quenching; active = well fitted curve in either direction with a large enough effect; inconclusive = small, poorly fitted or top-dose-only effect
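Human TRβ ligand-binding domain (0.6 uM) and Texas Red SRC2 peptide (20 nM) in Tris buffer with 1 uM T3 and 5% DMSO were incubated with pinned compound for 5 hr at ambient temperature. Total fluorescence was computed as S + 2P (555/632 nm).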
Tau fibril ThT = blocks human tau fibril formation measured by thioflavin T | actives 2.1% (n = 270,000) | AID 1460 | recombinant tau K18 P301L, heparin-induced fibrillization, ThT fluorescence | P10636 | Potency, µM (titrated, usually from 57.4 µM), for inactives: top-dose activity, negative = inhibition, hits mostly inhibitors; also: nearly all actives have a fitted effect of over 55% in size
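K18 P301L tau (15 uM + 0.24 uM Alexa 594-tagged), heparin 20 uM, NaOAc pH 7, 6 h 37 C; ThT 30 uM, 1 h RT, ex 450/em 510 nm.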
TRb-SRC2 inh = TRbeta-SRC2 interaction inhibition; AID 1469; TRbeta-SRC2 peptide binding, fluorescence polarization; receptor liganded with 1 µM T3; actives 0.065% (n = 280,000); Potency, µM (titrated, usually from 106 µM), for the others: at the top dose activity change, negative = inhibition, most hits filed as inhibitors;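 also: plate controls were bound peptide for no effect and peptide without receptor for full effect; nearly all actives have a fitted effect of over 50% in size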
Target sequence (P10828 whole entry, looked up): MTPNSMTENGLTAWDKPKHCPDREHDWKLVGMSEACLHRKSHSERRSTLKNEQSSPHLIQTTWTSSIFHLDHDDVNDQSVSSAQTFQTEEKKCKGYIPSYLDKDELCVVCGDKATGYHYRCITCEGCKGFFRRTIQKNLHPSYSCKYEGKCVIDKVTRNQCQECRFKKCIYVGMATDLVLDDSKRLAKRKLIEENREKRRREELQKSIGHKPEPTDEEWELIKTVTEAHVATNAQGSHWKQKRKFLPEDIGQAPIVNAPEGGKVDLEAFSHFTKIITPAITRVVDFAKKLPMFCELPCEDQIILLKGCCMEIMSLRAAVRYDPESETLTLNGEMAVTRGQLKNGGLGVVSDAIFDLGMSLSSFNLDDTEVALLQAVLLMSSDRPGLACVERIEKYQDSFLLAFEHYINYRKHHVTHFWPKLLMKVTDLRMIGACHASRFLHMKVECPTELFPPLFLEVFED
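Human TRb ligand-binding domain (0.6 uM) is mixed with 20 nM Texas Red SRC2 peptide and 1 uM T3; after compound addition and 5 hr at ambient temperature, polarization is measured and normalized to unbound and bound controls.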
Tau fluor counter = counter-screen for tau fibril formation inhibitors | actives 0.93% (n = 280,000) | tau K18 P301L (four-repeat tau fragment) Alexa594 fluorescence, heparin fibrillization | Potency, µM (highest dose often 57.7 µM), inactives show top-dose activity change, negative = decrease | AID 1463; also: nearly all actives have a fitted effect of over 55% in size
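Human K18 P301L tau (15 uM unlabeled plus 0.24 uM Alexa 594-labeled, final) in 100 mM sodium acetate pH 7 was mixed with compound and 20 uM heparin and incubated 6 hr at 37 C.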
The depositor's hits bear a star; ? = inconclusive; nt = no result given; ! = a repeat was not active; [ ] = another dose, or the depositor's remark. Unless noted, calls follow the shape of the dose curve; as a rule, active = well fitted curve in the direction sought with a large enough effect; inconclusive = small, poorly fitted or top-dose-only effect, or another doubt; inactive = no such curve, though single readings can be large; an effect the other way counts as inactive or inconclusive. Unless noted, % is scaled to controls: 0 for no effect and ±100 for the full control effect; potency is read from the fitted curve at half-maximal effect.

SMILES	Tau FP inhib	KDM4E inh	TR SRC2 fluor cs	Tau fibril ThT	TRb-SRC2 inh	Tau fluor counter
O=C(O)C1CN(c2ncccc2[N+](=O)[O-])C1	-7%	2%	-7%	-3%	-3%	-4%
C=CCn1c(CSc2nc3ccccc3s2)nnc1SCC(=O)NCc1ccccc1	1%	4%	0%	?	12%	-17%
CC1(C)CC(=O)C(N=Nc2ccc(C(F)(F)F)cc2[N+](=O)[O-])=C(O)C1	15%	13µM*	1%	?	-4%	-26%
Cc1ccc(Cl)cc1N1CCN(C(=O)Cn2nc(C)n3c(cc4sccc43)c2=O)CC1	-7%	nt	79µM*[quencher]	?	-9%	-28%
COc1ccc(Nc2nc(Nc3ccc(OC)cc3OC)nc(N3CCN(C)CC3)n2)c(OC)c1	?	-1%	-2%	?	-3%	10µM*[quencher]
CN(C)S(=O)(=O)c1ccc(-c2csc(N/N=C/c3ccc(O)cc3)n2)cc1	-6%	-19%	-3%	14µM*	8%	10µM*[quencher]
Cc1ccc(NC(=O)C(OC(=O)c2ccc(O)cc2)c2ccccc2)cc1Cl (configuration not stated)	28µM*	10%	-2%	12%	2%	?
CC(=O)c1cc(O)c2ccccc2c1O	?	14µM*	-7%	28µM*	3%	?
COc1cccc(NC(CNS(=O)(=O)c2ccc(C)cc2)c2ccccc2)c1 (configuration not stated)	7%	nt	-1%	-8%	0%	?
COC(=O)CN1C(=O)C2(C(C#N)=C(N)Oc3c2c(C)nn3-c2ccccc2)c2ccccc21 (configuration not stated)	?	-18%	-7%	28µM*	3%	-25%
CCCn1c(=S)[nH]c2cc(C(=O)N3CCc4ccccc4C3)ccc2c1=O	-10%	4%	-2%	0%	-2%	-7%
COc1ccccc1NC(=O)c1cc2ccc(O)cc2o/c1=N\O	5%	?	-19%	7.1µM*	15%	?
Cc1ccccc1-n1c(C)cc(/C=C2/C(=N)N3C(c4ccccc4)=CSC3=NC2=O)c1C	-17%	?	8%	-17%	21%	-22%
Oc1ccc(CN2CCN(c3ccccc3)CC2)c2cccnc12	-7%	18µM*	-6%	?	7%	-22%
CC1=NN(c2ccccc2)C(=O)/C1=C/c1c(O)n(-c2ccc(F)cc2)[nH]c1=O	12%	-3%	-18%	4.5µM*	5%	13µM*[quencher]
CNC(=S)N(CCc1c(C)[nH]c2ccc(Cl)cc12)Cc1cc(OC)c(OC)c(OC)c1	-4%	3%	-4%	-4%	-6%	-6%
Cc1cc(C)cc(N2C(=O)CC(Sc3ncn[nH]3)C2=O)c1 (configuration not stated)	2%	1.3µM*	-2%	?	0%	-8%
O=C(Nc1cccc(Cl)c1)c1ccc(F)c(S(=O)(=O)NCc2ccc3c(c2)OCO3)c1	?	0%	-1%	-14%	3%	16µM*[quencher]
Cc1nnc(N/N=C/c2cc([N+](=O)[O-])c(N3CCC(C)CC3)cc2N2CCC(C)CC2)n1N	-14%	?	-1%	18µM*	16%	?
Cc1ccc(Cl)cc1Nc1nc(-c2sc(NC(=O)C(C)(C)C)nc2C)cs1	3%	-10%	11%	?	2%	?
O=C1Nc2ccccc2/C1=N/N=C/c1ccc(-c2ccc([N+](=O)[O-])cc2)o1	3%	3%	-1%	2.8µM*	-2%	-28%
COc1ccc(S(=O)(=O)NCC(c2ccco2)S(=O)(=O)c2cccs2)cc1OC (configuration not stated)	?	nt	-1%	1%	-4%	-4%
COc1ccc(/C(C)=N/Nc2nc3ccccc3nc2C)cc1	6%	?	-7%	11µM*	2%	?
COc1ccccc1Nc1ncc(-c2cccs2)s1	-8%	-13%	0%	14µM*	-7%	16µM*[quencher]
COC(=O)[C@H]1[C@H]2C[C@@H]3c4[nH]c5cc(OC)ccc5c4CCN3C[C@H]2C[C@@H](OC(=O)c2ccc(N)cc2)[C@@H]1OC	-4%	?	8%	14µM*	1%	?
SMILES	Tau FP inhib	KDM4E inh	TR SRC2 fluor cs	Tau fibril ThT	TRb-SRC2 inh	Tau fluor counter
CCOC(=O)c1nc(Nc2ccc(Nc3ccccc3)cc2)c2ccccc2n1	5%	-6%	-3%	5µM*	4%	7.1µM*[quencher]
Cc1ccc(O)c(NC(=O)c2noc3c2CCCCC3)c1	?	9%	-2%	-11%	-3%	25µM*[quencher]
O=C(O)c1cc([N+](=O)[O-])ccc1NCc1ccccc1	7%	-4%	-4%	?	3%	7%
C#CCOCCOCCOCCNc1nc(N2CCN(C(=O)[C@H](CCC(=O)O)n3cc(C(N)CO)nn3)CC2)nc(N2CCN(C(=O)[C@H](CCC(=O)O)n3cc(C(N)CC(C)C)nn3)CC2)n1 (some centres not stated)	-8%	22µM*	-2%	2%	0%	10%
Cc1cc(C)c2[nH]c(=O)c(C(c3nnnn3CC3CCCO3)N3CCCC(C)C3)cc2c1 (configuration not stated)	?	?	-3%	32µM*	-5%	-15%
O=C(Cc1cccs1)NC1(C(=O)NC2CCCC2)CCCCC1	-2%	5%	0%	-4%	-6%	0%
Nc1nc(C2CCOCC2)cs1	-4%	3%	1%	-9%	-7%	-10%
Nc1c(C(=O)Nc2nc3ccccc3s2)sc2nc(-c3cccs3)ccc12	4%	?	32µM*[quencher]	?	?	13µM*[quencher]
COc1ccc(C2Cc3ccccc3C(=O)O2)cc1 (configuration not stated)	2%	1%	-1%	-3%	0%	-6%
Cc1ccc2nc3sc(C(=O)NCCCN(C)c4ccccc4)cc3cc2c1	4%	nt	?	?	23%	?
CO[C@@]1(NC(=O)Cc2cccs2)C(=O)N2C(C(=O)O)=C(COC(N)=O)CS[C@@H]21	?	32µM*	1%	?	4%	-15%
CCOc1cc(C2C(C(=O)OC)=C(C)NC3=C2C(=O)c2ccccc23)ccc1OC (configuration not stated)	5%	nt	-2%	?	2%	?
CN1CCc2c(sc3c2C(=O)NC(c2ccco2)N3)C1 (configuration not stated)	?	?	-7%	?	2%	-21%
CCCn1c2ccccc2c2cnn(CC(=O)Nc3cc(OC)c(OC)c(OC)c3)c(=O)c21	6%	nt	18µM*[quencher]	-3%	-8%	-16%
Cc1cc([N+](=O)[O-])nn1CC(=O)Nc1c(C)n(C)n(-c2ccccc2)c1=O	6%	-3%	-5%	6%	-1%	5%
